Test results: PubChem BioAssay (Tox21)
Unmarked numbers belong to inactive results. Inconclusive results are not listed. A call without a number means that no potency is given here. The source made the active and inactive calls. Unless noted, the call rests on the fitted dose curve; in most records, active means well fitted curve in the direction sought with a large enough effect in the repeat runs; inconclusive means weak or mixed curves; inactive means no such curve, though single readings can be large; an effect the other way counts as inactive or inconclusive.

Key:
[1] = qHTS assay for small molecule agonists of the p53 signaling pathway (AID 651631; calls by dose curve; further: nearly all actives have a fitted effect of over 15% in size; further: potency means the concentration at half of the fitted maximal effect)
Procedure, shortened: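 Readout was fluorescence from the LiveBLAzer FRET substrate, applied for 2 h at room temperature after 16 h compound exposure at 37 °C. Cells were the p53RE-bla HCT-116 line, with beta-lactamase driven by p53 response elements.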

[2] = qHTS assay for small molecules that induce genotoxicity in human embryonic kidney cells expressing luciferase-tagged ATAD5 (AID 651632); further: nearly all actives have a fitted effect of over 15% in size
Procedure, shortened: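 ATAD5-luc HEK293T, 2,000 cells/well; cpd or DMSO pin-transferred; 16 hr, 37C/5% CO2; Amplite 30 min RT; luminescence.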

[3] = qHTS assay for small molecule agonists of the p53 signaling pathway - cell viability (AID 651633; calls by dose curve; further: nearly all actives have a fitted effect of over 30% in size; further: potency means the concentration at half of the fitted maximal effect)
Procedure, shortened: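 p53RE-bla cells, seeded at 4,000 per well and rested 5 h at 37 C/5% CO2, received compounds in DMSO for 16 h at 37 C. CellTiter-Glo was then added, and luminescence was read after 30 min at room temperature to gauge cytotoxicity.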

[4] = qHTS assay for small molecules that induce genotoxicity in human embryonic kidney cells expressing luciferase-tagged ATAD5 - cell viability (AID 651634; calls by dose curve; further: nearly all actives have a fitted effect of over 25% in size)
Procedure, shortened: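 Fluorescence from CellTiter-Fluor, reporting protease activity within live cells, served as the viability read-out. HEK293T cells carrying luciferase-tagged ATAD5 had been treated with compound for 15.5 hr at 37C.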

[5] = qHTS assay for small molecule disruptors of the mitochondrial membrane potential - cell viability (AID 720634; calls by dose curve;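 further: human HepG2 liver cancer cells; series mostly up to about 83 µM; nearly all actives have a fitted effect of over 20% in size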)
Procedure, shortened: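 Cells: HepG2, 2,000/well, attached overnight. Compound 1 hr, 37 C/5% CO2. +m-MPI dye, +CellTiter-Glo 30 min RT. Readout: luminescence (ATP).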

[6] = qHTS assay for small molecule disruptors of the mitochondrial membrane potential (AID 720635); further: potency means the concentration at half of the fitted maximal effect
Procedure, shortened: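 HepG2 cells (2,000/well) attached overnight at 37C, then took compound for 1 hr at 37C, 5% CO2. Mito-MPS dye was added for 30 min; fluorescence was read at 490/535 nm (monomers) and 540/590 nm (aggregates).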

[7] = qHTS assay to test for compound auto fluorescence at 535 nm (green) in HepG2 cells (AID 720675)
[8] = qHTS assay to test for compound auto fluorescence at 460 nm (blue) in HEK293 cells (AID 720678)
Procedure, shortened: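 HEK293 cells (2,000/well, medium with 10% dialyzed FBS) attached 4-5 hr, then exposed to compound overnight at 37C, 5% CO2. Blue fluorescence read at 405/460 nm, with triamterene as reference fluorophore.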

[9] = qHTS assay to test for compound auto fluorescence at 590 nm (red) in HEK293 cells (AID 720679)
Procedure, shortened: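 HEK293 cells (2,000/well, 10% dialyzed FBS) attached 4-5 hr, then dosed with compound or DMSO and incubated overnight at 37C, 5% CO2. Red fluorescence read at 540/590 nm, Rose Bengal sodium as reference fluorophore.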

[10] = qHTS assay to test for compound auto fluorescence at 460 nm (blue) in HEK293 cell free culture (AID 720681)
Procedure, shortened: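 Test compounds were pinned into cell-free culture medium (DMEM with 10% FBS) and fluorescence was read directly at Ex/Em 405/460 nm. Signals were expressed as fluorescence equivalents of triamterene, with DMSO vehicle as control.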

[11] = qHTS assay to test for compound auto fluorescence at 535 nm (green) in HEK293 cell free culture (AID 720682)
Procedure, shortened: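 Compounds were pin-transferred into cell-free DMEM with 10% FBS, and green fluorescence was read at excitation 485 nm and emission 535 nm. Intensities were expressed as fluorescein-equivalent values.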

[12] = qHTS assay to test for compound auto fluorescence at 590 nm (red) in HEK293 cell free culture (AID 720683)
Procedure, shortened: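 Tox21 10K library compounds were pinned into cell-free DMEM with 10% FBS and fluorescence was read at excitation 540 nm. Activity is expressed as Rose Bengal sodium equivalency.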

[13] = qHTS assay to test for compound auto fluorescence at 590 nm (red) in HepG2 cell free culture (AID 720684)
Procedure, shortened: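 Measured in medium alone (MEM containing 10% FBS) following pintool addition of compound; emission at 590 nm with 540 nm excitation, referenced to Rose Bengal sodium.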

[14] = qHTS assay to test for compound auto fluorescence at 460 nm (blue) in HepG2 cells (AID 720687)
Procedure, shortened: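 Cells (2,000/well in MEM with 10% FBS) attached overnight at 37 C, then were exposed to compound or DMSO for 1 hr at 37 C, 5% CO2. Fluorescence read at Ex/Em 405/460 nm, expressed as triamterene-equivalent signal.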

[15] = biological target: Glucocorticoid receptor (Homo sapiens) (UniProt P04150); assay: qHTS assay to identify small molecule antagonists of the glucocorticoid receptor (GR) signaling pathway (AID 720692; active means well fitted inhibition curve with a large enough effect in the signal ratio in the repeat runs, not every such curve was filed as active; the % refers to the signal ratio)
Procedure, shortened: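 HeLa GR-bla cells; cmpd + dex 5 nM final, 18 h 37 C; LiveBLAzer B/G FRET substrate 2 h RT; fluorescence intensity read. Antagonist mode, qHTS.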

[16] = qHTS assay to test for compound auto fluorescence at 590 nm (red) in HepG2 cells (AID 720674)
Procedure, shortened: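 Compound auto-fluorescence is scored relative to Rose Bengal sodium, measured at 540/590 nm in live HepG2 cultures after 1 hr compound contact (37 C, 5% CO2).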

[17] = qHTS assay to test for compound auto fluorescence at 535 nm (green) in HEK293 cells (AID 720680)
[18] = qHTS assay to test for compound auto fluorescence at 460 nm (blue) in HepG2 cell free culture (AID 720685)
Procedure, shortened: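 Compound (23 nL) or DMSO pinned into cell-free MEM with 10% FBS; blue fluorescence read at 405/460 nm excitation/emission, expressed as auto-fluorescence equivalency to triamterene.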

[19] = qHTS assay to test for compound auto fluorescence at 535 nm (green) in HepG2 cell free culture (AID 720686)
[20] = biological target: Glucocorticoid receptor (Homo sapiens) (UniProt P04150); assay: qHTS assay to identify small molecule agonists of the glucocorticoid receptor (GR) signaling pathway (AID 720691; active means well fitted activation curve with a large enough effect in the signal ratio in the repeat runs, not every such curve was filed as active; the % refers to the signal ratio)
Procedure, shortened: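 Fluorescence intensity from LiveBLAzer B/G FRET substrate (2 h, room temperature) reports beta-lactamase expression driven by the glucocorticoid response element in GR-bla HeLa cells after 18 h compound exposure at 37 C.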

Chain of Glucocorticoid receptor (Homo sapiens) (P04150 whole entry, looked up): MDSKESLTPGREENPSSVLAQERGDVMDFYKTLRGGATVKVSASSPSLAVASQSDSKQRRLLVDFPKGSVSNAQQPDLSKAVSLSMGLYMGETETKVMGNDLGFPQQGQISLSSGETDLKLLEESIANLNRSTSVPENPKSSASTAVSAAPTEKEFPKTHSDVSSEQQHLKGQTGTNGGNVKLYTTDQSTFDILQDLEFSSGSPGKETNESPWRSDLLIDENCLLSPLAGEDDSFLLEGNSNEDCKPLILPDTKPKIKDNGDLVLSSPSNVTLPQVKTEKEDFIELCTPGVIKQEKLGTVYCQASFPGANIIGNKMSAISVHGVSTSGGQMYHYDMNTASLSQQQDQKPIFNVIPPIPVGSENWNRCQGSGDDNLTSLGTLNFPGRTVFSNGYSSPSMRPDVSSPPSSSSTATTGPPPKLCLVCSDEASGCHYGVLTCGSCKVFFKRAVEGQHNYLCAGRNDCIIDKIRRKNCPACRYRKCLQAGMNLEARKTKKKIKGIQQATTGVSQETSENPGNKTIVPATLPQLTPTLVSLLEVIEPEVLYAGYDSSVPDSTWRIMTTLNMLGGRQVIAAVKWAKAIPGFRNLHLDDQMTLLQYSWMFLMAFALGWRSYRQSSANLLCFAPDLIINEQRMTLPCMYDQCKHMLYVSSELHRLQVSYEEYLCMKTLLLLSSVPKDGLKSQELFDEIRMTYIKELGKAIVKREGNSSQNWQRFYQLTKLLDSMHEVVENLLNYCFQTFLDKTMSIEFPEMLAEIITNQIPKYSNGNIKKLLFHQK

With `O=c1[nH]c(=O)n([C@H]2C[C@H](O)[C@@H](CO)O2)cc1F` the Potency [1] was 0.944 µM (active), the Potency [2] was “inactive” and the Potency [3] was 0.211 µM (active). For the same compound, the Potency [4] was “inactive”, the Potency [5] was “inactive” and the Potency [6] was “inactive”. For the same compound, the Potency [7] was “inactive”, the Potency [8] was “inactive” and the Potency [9] was “inactive”. For the same compound, the Potency [10] was “inactive”, the Potency [11] was “inactive” and the Potency [12] was “inactive”. For the same compound, the Potency [13] was “inactive”, the Potency [14] was “inactive” and the Potency [15] was “inactive”.
With `O=C(O)c1cc(=O)c2ccccc2o1` the Potency [1] was “inactive”, the Potency [2] was “inactive” and the Potency [3] was “inactive”. The Potency [4] was “inactive”, the Potency [5] was “inactive” and the Potency [6] was “inactive”. For the same compound, the Potency [16] was “inactive”, the Potency [9] was “inactive” and the Potency [17] was “inactive”. The Potency [10] was “inactive”, the Potency [11] was “inactive” and the Potency [12] was “inactive”. For the same compound, the Potency [13] was “inactive”, the Potency [18] was “inactive” and the Potency [19] was “inactive”. The Potency [14] was “inactive”, the Potency [20] was “inactive” and the Potency [15] was “inactive”.
In the case of `CC1(C)CCC[C@]2(C)[C@H]3CC(=O)O[C@]3(C)CC[C@@H]12`, the Potency [1] is reported as “inactive”, the Potency [2] is reported as “inactive” and the Potency [3] is reported as “inactive”. The Potency [4] was “inactive”, the Potency [5] was “inactive” and the Potency [16] was “inactive”. The Potency [7] was “inactive”, the Potency [8] was “inactive” and the Potency [9] was “inactive”. The Potency [17] was “inactive”, the Potency [10] was “inactive” and the Potency [11] was “inactive”. For the same compound, the Potency [12] was “inactive”, the Potency [13] was “inactive” and the Potency [18] was “inactive”. For the same compound, the Potency [19] was “inactive”, the Potency [14] was “inactive” and the Potency [20] was “inactive”. For the same compound, the Potency [15] was “inactive”.
With `CC(=O)c1ccc(C(C)=O)cc1` the Potency [1] was “inactive”, the Potency [2] was “inactive” and the Potency [3] was “inactive”. The Potency [4] was “inactive”, the Potency [5] was “inactive” and the Potency [6] was “inactive”. For the same compound, the Potency [7] was “inactive”, the Potency [9] was “inactive” and the Potency [17] was “inactive”. The Potency [10] was “inactive”, the Potency [11] was “inactive” and the Potency [12] was “inactive”. For the same compound, the Potency [13] was “inactive”, the Potency [18] was “inactive” and the Potency [19] was “inactive”. For the same compound, the Potency [14] was “inactive”, the Potency [20] was “inactive” and the Potency [15] was “inactive”.
For `CCC(COC(=O)CCS)(COC(=O)CCS)COC(=O)CCS`, the Potency [1] was 68.6 µM (active), the Potency [2] was “inactive” and the Potency [3] was “inactive”. For the same compound, the Potency [4] was “inactive”, the Potency [5] was “inactive” and the Potency [16] was “inactive”. For the same compound, the Potency [7] was “inactive”, the Potency [8] was “inactive” and the Potency [9] was “inactive”. The Potency [17] was “inactive”, the Potency [10] was “inactive” and the Potency [11] was “inactive”. The Potency [12] was “inactive”, the Potency [13] was “inactive” and the Potency [18] was “inactive”. The Potency [19] was “inactive” and the Potency [14] was “inactive”.
With `O=[N+]([O-])c1ccc(F)c(Cl)c1` the Potency [1] was “inactive”, the Potency [2] was “inactive” and the Potency [3] was “inactive”. The Potency [4] was “inactive”, the Potency [5] was “inactive” and the Potency [16] was “inactive”. For the same compound, the Potency [7] was “inactive”, the Potency [8] was “inactive” and the Potency [9] was “inactive”. For the same compound, the Potency [17] was “inactive”, the Potency [10] was “inactive” and the Potency [11] was “inactive”. The Potency [12] was “inactive”, the Potency [13] was “inactive” and the Potency [18] was “inactive”. The Potency [19] was “inactive”, the Potency [14] was “inactive” and the Potency [20] was “inactive”. The Potency [15] was “inactive”.
For `Cc1cccc2cccnc12`, the Potency [1] was “inactive”, the Potency [2] was “inactive” and the Potency [3] was “inactive”. The Potency [4] was “inactive”, the Potency [5] was “inactive” and the Potency [6] was “inactive”. For the same compound, the Potency [16] was “inactive”, the Potency [7] was “inactive” and the Potency [8] was “inactive”. For the same compound, the Potency [9] was “inactive”, the Potency [17] was “inactive” and the Potency [10] was “inactive”. For the same compound, the Potency [11] was “inactive”, the Potency [12] was “inactive” and the Potency [13] was “inactive”. The Potency [18] was “inactive”, the Potency [19] was “inactive” and the Potency [14] was “inactive”.
With `C[Si](Cl)(c1ccccc1)c1ccccc1` the Potency [1] was “inactive”, the Potency [2] was “inactive” and the Potency [3] was “inactive”. For the same compound, the Potency [4] was “inactive”, the Potency [5] was “inactive” and the Potency [6] was 26.6 µM (active). For the same compound, the Potency [16] was “inactive”, the Potency [7] was “inactive” and the Potency [8] was “inactive”. The Potency [9] was “inactive”, the Potency [17] was “inactive” and the Potency [10] was “inactive”. The Potency [11] was “inactive”, the Potency [12] was “inactive” and the Potency [13] was “inactive”. The Potency [18] was “inactive”, the Potency [19] was “inactive” and the Potency [14] was “inactive”. For the same compound, the Potency [20] was “inactive”.
For `CCc1ccc(Br)cc1`, the Potency [1] was “inactive”, the Potency [2] was “inactive” and the Potency [3] was “inactive”. The Potency [4] was “inactive”, the Potency [5] was “inactive” and the Potency [6] was “inactive”. The Potency [16] was “inactive”, the Potency [9] was “inactive” and the Potency [17] was “inactive”. The Potency [10] was “inactive”, the Potency [11] was “inactive” and the Potency [13] was “inactive”. The Potency [18] was “inactive”, the Potency [19] was “inactive” and the Potency [14] was “inactive”. The Potency [20] was “inactive” and the Potency [15] was “inactive”.
With `Nc1ccc(C(=O)O)c(O)c1` the Potency [1] was “inactive”, the Potency [2] was “inactive” and the Potency [3] was “inactive”. The Potency [4] was “inactive”, the Potency [5] was “inactive” and the Potency [6] was “inactive”. For the same compound, the Potency [16] was “inactive”, the Potency [7] was “inactive” and the Potency [8] was “inactive”. For the same compound, the Potency [9] was “inactive”, the Potency [17] was “inactive” and the Potency [10] was “inactive”. The Potency [11] was “inactive”, the Potency [18] was “inactive” and the Potency [19] was “inactive”. For the same compound, the Potency [20] was “inactive” and the Potency [15] was “inactive”.
In the case of `CN(C)Cc1ccccc1O`, the Potency [1] is reported as “inactive”, the Potency [2] is reported as “inactive” and the Potency [3] is reported as “inactive”. For the same compound, the Potency [4] was “inactive”, the Potency [5] was “inactive” and the Potency [6] was “inactive”. The Potency [7] was “inactive”, the Potency [8] was “inactive” and the Potency [9] was “inactive”. The Potency [10] was “inactive”, the Potency [11] was “inactive” and the Potency [13] was “inactive”. The Potency [18] was “inactive”, the Potency [19] was “inactive” and the Potency [14] was “inactive”. The Potency [20] was “inactive”.
For `CCCCNS(=O)(=O)c1ccc(C)cc1`, the Potency [1] was “inactive”, the Potency [2] was “inactive” and the Potency [3] was “inactive”. The Potency [4] was “inactive”, the Potency [5] was “inactive” and the Potency [6] was “inactive”. The Potency [16] was “inactive”, the Potency [7] was “inactive” and the Potency [8] was “inactive”. For the same compound, the Potency [9] was “inactive”, the Potency [17] was “inactive” and the Potency [10] was “inactive”. For the same compound, the Potency [11] was “inactive”, the Potency [12] was “inactive” and the Potency [13] was “inactive”. The Potency [18] was “inactive”, the Potency [19] was “inactive” and the Potency [14] was “inactive”. For the same compound, the Potency [20] was “inactive”.
